The supplement of paper PMC10498489
The whole screen tested about 2,300 compounds, of which about 330 (14%) showed activity.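 Rule for the calls: active = median modified Z-score above 1.96; inactive = 1.96 or below.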 Only a sample is shown.

These compounds were tested on HepG2 Srxn1-GFP reporter cells (+30 nM CDDO-Me) (assay: Srxn1-GFP intensity median modified Z-score relative to plate median; higher = stronger NRF2 / oxidative stress reporter activation, active = hit call of the paper). Settings: 10 µM; exposure time: 24h.
Procedure, shortened: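 Per-cell cytoplasmic GFP was measured on confocal images of formaldehyde-fixed, Hoechst-stained HepG2 Srxn1-GFP BAC reporter cells, excluding images with fewer than 100 cells. Before this, the cells (20,000 per well, 96-well plates) were co-exposed for 24 h to compound at 10 μM and an NRF2 activator at 30 nM with ≤0.1% DMSO, in three replicate plates. Each value is the median over replicates of the per-plate modified Z-score of GFP intensity. That score was scaled with 1.4826 × median absolute deviation.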

| Compound | Srxn1-GFP intensity median modified Z-score |
| --- | --- |
| CN1C(C(=O)N=c2cccc[nH]2)C(=O)c2ccccc2S1(=O)=O (stereo not given) [euspeclibcmpd238] | -0.406 (inactive) |
| OC[C@@H](O)[C@@H](O)[C@H](O)[C@@H](O)CO [euspeclibcmpd2147] | -0.0321 (inactive) |
| CS(C)(=O)=O [euspeclibcmpd1496] | 20.2 (active) |
| COc1cc([C@H]2Oc3cc(C4Oc5cc(O)cc(O)c5C(=O)C4O)ccc3O[C@@H]2CO)ccc1O (stereo partly drawn) [euspeclibcmpd2298] | -0.00238 (inactive) |
| O=c1c(O)c(-c2ccc(O)c(O)c2)oc2cc(O)cc(O)c12 | 0.376 (inactive) |
| CCC(CCC(C)[C@H]1CCC2C3CC=C4C[C@@H](O)CC[C@]4(C)C3CC[C@@]21C)C(C)C (stereo not given in full) [euspeclibcmpd1675] | -0.236 (inactive) |
| CCCCc1c(O)n(-c2ccccc2)n(-c2ccccc2)c1=O [euspeclibcmpd235] | 0.115 (inactive) |
| CC(=O)C(O)Nc1c(I)c(C(=O)NC(CO)CO)c(I)c(C(=O)NC(CO)CO)c1I (stereo not given) [euspeclibcmpd459] | -0.445 (inactive) |
| COC1=C(C)C2CC(=O)O[C@@H]3C[C@H]4C(C)=CC(OC)C(=O)[C@]4(C)C(C1=O)[C@]23C (stereo not given in full) [euspeclibcmpd1498] | 0.142 (inactive) |
| CCCCCN=C(N)NN=Cc1c[nH]c2ccc(OC)cc12 [euspeclibcmpd723] | -0.285 (inactive) |
| CC(CCC(=O)O)C1CCC2C3CCC4CC(O)CCC4(C)C3CC(=O)C12C (stereo not given) | 0.291 (inactive) |
| Cc1cnn(CCC(=O)NC2CCCN(c3ccc(C)nn3)C2)c1 (stereo not given) | 1.37 (inactive) |
| CC(C)(Sc1cc(C(C)(C)C)c(O)c(C(C)(C)C)c1)Sc1cc(C(C)(C)C)c(O)c(C(C)(C)C)c1 [euspeclibcmpd377] | -0.0593 (inactive) |
| N=c1ccn([C@H]2CC[C@@H](CO)O2)c(=O)[nH]1 [euspeclibcmpd485] | -0.378 (inactive) |
| C[C@H](CC(=O)C1OC1(C)C)[C@@H]1C(=O)C[C@@]2(C)C3=CCC4C(C)(C)[C@@H](O[C@@H]5OC[C@@H](O)[C@H](O)[C@H]5O)CC[C@@]45C[C@@]35[C@@H](O)C[C@]12C (stereo not given in full) [euspeclibcmpd2331] | 0.374 (inactive) |
| CN(C/C=C/c1ccccc1)Cc1cccc2ccccc12 [euspeclibcmpd791] | 0.553 (inactive) |
| COC(=O)[C@@]1(C)CCC[C@]2(C)c3ccc(O)c(C(C)C)c3CCC12 (stereo not given in full) [euspeclibcmpd1676] | 1.46 (inactive) |
| CC1(C)C(=O)C=C[C@@]2(C)C1CC(=O)[C@]1(C)C2CC[C@@]2(C)[C@H](c3ccoc3)OC(=O)C3O[C@]321 (stereo not given in full) [euspeclibcmpd1588] | 13 (active) |
| O=C(/C=C/c1ccccc1)c1ccc(O)cc1 | 4.36 (active) |
| NCCC(=O)C(O)N[C@@H]1C[C@H](N)[C@@H](O[C@H]2O[C@H](CN)[C@@H](O)[C@H](O)[C@H]2O)[C@H](O)[C@H]1O[C@H]1O[C@H](CO)[C@@H](O)[C@H](N)C1O (stereo not given in full) [euspeclibcmpd967] | -0.34 (inactive) |
| COc1ccc(-c2coc3cc(O)cc(O)c3c2=O)cc1 [euspeclibcmpd1972] | -0.252 (inactive) |
| N=c1[nH]c(=S)c2ncn(C3O[C@H](CO)[C@@H](O)[C@H]3O)c2[nH]1 (stereo not given in full) [euspeclibcmpd1778] | 41.1 (active) |

| Compound | Srxn1-GFP intensity median modified Z-score |
| --- | --- |
| CC1O[C@@H](Oc2c(-c3ccc(O)c(O)c3)oc3cc(O)cc(O)c3c2=O)[C@H](O)[C@H](O)[C@H]1O (stereo not given in full) [euspeclibcmpd1694] | -0.35 (inactive) |
| O=C1CC2(CCCC2)CC(=O)N1CCCCN1CCN(c2ncccn2)CC1 [euspeclibcmpd948] | 0.569 (inactive) |
| Oc1ccc(C(O)O)[nH]1 [euspeclibcmpd1237] | -0.421 (inactive) |
| c1ccc(C(c2ccccc2)(c2ccccc2)n2ccnc2)cc1 | 1.95 (inactive) |
| CC(CN(C)C)CN1c2ccccc2Sc2ccccc21 (stereo not given) [euspeclibcmpd308] | -0.246 (inactive) |
| CC(=O)OC1CCC2(C)C3CC(=O)C4(C)C(CC5OC6(CCC(C)CO6)[C@@H](C)C54)C3CC[C@H]2C1 (stereo not given in full) [euspeclibcmpd1545] | -0.224 (inactive) |
| O=c1c(O)c(-c2ccc(O)cc2O)oc2cc(O)cc(O)c12 [euspeclibcmpd1432] | -0.493 (inactive) |
| O=C(O)CCCCC(=O)O [euspeclibcmpd2456] | 0.307 (inactive) |
| CC(C)(C)c1ccc(C(=O)N/N=C/c2ccc([N+](=O)[O-])o2)cc1 | 1.17 (inactive) |
| O=C1CC(c2ccc(O)cc2)Oc2ccccc21 (stereo not given) [euspeclibcmpd2144] | -0.183 (inactive) |
| CC1C(=NO)C[C@@H]2C[C@H]1C2(C)C (stereo not given in full) [euspeclibcmpd1398] | -0.67 (inactive) |
| Cc1c(C(=O)O)sc(S(=O)(=O)N2CCN(C(=O)CC3CCCC3)CC2)c1C(=O)O | 0.344 (inactive) |
| CC(=O)OCC(=O)[C@@]1(O)[C@H](C)CC2C3CC=C4CC(=O)C=C[C@]4(C)[C@@]3(F)[C@@H](O)C[C@@]21C (stereo not given in full) [euspeclibcmpd2125] | -0.395 (inactive) |
| C[C@]12C=CC(=O)CC1=CCC1C2[C@@H](O)C[C@@]2(C)C1CC[C@]2(O)C(=O)CO (stereo not given in full) [euspeclibcmpd241] | -0.692 (inactive) |
| CON [euspeclibcmpd1358] | -0.128 (inactive) |
| O=C(COC(=O)C12CC3CC(C1)CC(c1ccccc1)(C3)C2)Nc1ncc(C(F)(F)F)cc1Cl | 1.42 (inactive) |
| C=CCOC(=O)C1=C(C)NC(C)=C(C(=O)OCC=C)C1/C=C/c1ccccc1 | 4.92 (active) |
| OCc1cc(O)c2c(O)c3c(O)cccc3c([C@@H]3O[C@H](CO)[C@@H](O)[C@H](O)[C@H]3O)c2c1 [euspeclibcmpd1140] | -0.523 (inactive) |
| CCCCCC(=O)O[C@]1(C(C)=O)CCC2C3CC=C4CC(=O)CC[C@]4(C)C3CC[C@@]21C (stereo not given in full) [euspeclibcmpd155] | 13.5 (active) |
| CCN(CC)CCNC(=O)c1cc(Cl)c(N)cc1OC [euspeclibcmpd197] | 86.5 (active) |
| O=C(CCBr)N1CCN(C(=O)CCBr)CC1 [euspeclibcmpd576] | 2.59 (active) |
| CC(=O)C1CCC2C3CC(C)=C4CC(=O)CC[C@]4(C)C3[C@@H](O)C[C@]12C (stereo not given in full) [euspeclibcmpd179] | -0.562 (inactive) |

| Compound | Srxn1-GFP intensity median modified Z-score |
| --- | --- |
| O=C(O)c1nc2cc(Cl)c(Cl)cc2[nH]c1=O [euspeclibcmpd1804] | -0.361 (inactive) |
| C[C@]12CCC3c4ccc(OC(=O)c5ccccc5)cc4CCC3C1CCC2=O (stereo partly drawn) [euspeclibcmpd2153] | -0.646 (inactive) |
| CN[C@@H]1[C@@H](O[C@H]2O[C@H](CO)[C@@H](N)[C@H](O)[C@H]2O)O[C@H]2C[C@@H](N)[C@H](O[C@H]3[C@H](O)[C@@H](O)[C@H](N)C[C@@H]3N)O[C@@H]2[C@@H]1O [euspeclibcmpd2180] | -0.708 (inactive) |
| CC1(C)C2CCC1(CS(=O)(=O)O)C(=O)C2=Cc1ccc(C=C2C(=O)C3(CS(=O)(=O)O)CCC2C3(C)C)cc1 [euspeclibcmpd1829] | 1.49 (inactive) |
| Oc1oc(O)c2c1C1CCC2O1 [euspeclibcmpd1748] | 3 (active) |
| COC1C(=O)C(=O)c2c(cc3oc(C(C)=O)c(O)c3c2O)C1=O (stereo not drawn) [euspeclibcmpd1523] | 0.196 (inactive) |
| CC1C2C(CC3C4CC[C@H]5C[C@@H](O)CC[C@]5(C)C4CC(=O)[C@@]32C)O[C@]12CC[C@@H](C)CO2 (stereo not given in full) [euspeclibcmpd1427] | -0.425 (inactive) |
| CCc1cc(Cl)c(OC)c(C(=O)NCC2CCCN2CC)c1O (stereo not given) [euspeclibcmpd333] | 0.457 (inactive) |
| NCCCCC(NC(CCc1ccccc1)C(=O)O)C(=O)N1CCCC1C(=O)O (stereo not given) [euspeclibcmpd423] | 0.0552 (inactive) |
| CCCCCCCCCc1ccc(OCCOCCOCCOCCOCCOCCOCCOCCOCCO)cc1 [euspeclibcmpd736] | 18.5 (active) |
| O=C(/C=C/c1ccccc1)c1ccc(O)cc1 [euspeclibcmpd1718] | 12.6 (active) |
| CC/C=C\C/C=C\C/C=C\C/C=C\C/C=C\CCCC(=O)OCC [euspeclibcmpd997] | 0.696 (inactive) |
| CCCCCCc1ccc(O)cc1O [euspeclibcmpd2121] | 3.73 (active) |
| CCOC(=O)CCC(=O)O[C@H]1[C@H](O[C@@H]2[C@@H](C)[C@H](O[C@H]3C[C@@](C)(OC)[C@@H](O)[C@H](C)O3)C(C)C(=O)O[C@H](CC)[C@@](C)(O)[C@H](O)C(C)C(=O)C(C)C[C@@]2(C)O)O[C@H](C)C[C@@H]1N(C)C (stereo not given in full) [euspeclibcmpd114] | 0.427 (inactive) |
| N=c1[nH]c(=N)c2nc(CNc3ccc(C(=O)NC(CCC(=O)O)C(=O)O)cc3)cnc2[nH]1 (stereo not given) [euspeclibcmpd911] | 10 (active) |
| COc1c2c(cc3occ(-c4ccc5c(c4)OCO5)c(=O)c13)OC(C)(C)C=C2 [euspeclibcmpd1957] | 7.5 (active) |
| CCCCCCCCCCCCCCCCOP(=O)(O)OCC[N+](C)(C)C [euspeclibcmpd1120] | 1.47 (inactive) |
| C=Cc1c(C=c2[nH]c(=Cc3[nH]c(C=c4[nH]c(O)c(C=C)c4=C)c(C)c3CCC(=O)O)c(CCC(=O)O)c2C)[nH]c(O)c1C [euspeclibcmpd1536] | 0.744 (inactive) |
| C=CC[C@]1(O)CCC2C3=C(C=C[C@@]21C)C1=C(CC3)CC(=O)CC1 (stereo not given in full) [euspeclibcmpd848] | 0.704 (inactive) |
| CCC(C(=O)O)c1ccccc1 (stereo not given) [euspeclibcmpd2274] | -0.651 (inactive) |
| CCCc1nc(=N)c(C[n+]2ccccc2C)c[nH]1 [euspeclibcmpd493] | -0.6 (inactive) |
